Results filed as inconclusive are left out. The source made the active and inactive calls. The call rests on the fitted dose curve; in most records, active means well fitted curve in the direction sought with a large enough effect; inconclusive means small, poorly fitted or top-dose-only effect, or another doubt; inactive means no such curve, though single readings can be large; an effect the other way counts as inactive or inconclusive. Where a SMILES comes first, the peptide text is derived from it. [ ]: non-standard residue; d: D form. The star is where a group is joined. Dolaproine = CO[C@@H]([C@@H]1CCCN1)[C@@H](C)C(=O)O; Dil = CC[C@H](C)[C@H](NC)[C@@H](CC(=O)O)OC; Doe = c1ccc(C[C@H](N*)c2nccs2)cc1; Aib = CC(C)(N)C(=O)O
Tests used:
[1] = test system: Zika virus NS2B-NS3 protease (linked construct); test: Primary screen NINDS Rhodamine qHTS for Zika virus inhibitors (AID 1347160); details: purified NS2B-NS3 protease, Rhodamine110 substrate fluorescence; series mostly up to 57.1 µM; further: nearly all actives have a fitted effect of over 55% in size
Summary of the method: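 Rhodamine110-peptide cleavage (1.5 µM substrate) by 25 nM linked NS2B-NS3 enzyme at pH 8.0 (Tris, Tween 20), after 15 min RT preincubation with compounds; 15-min fluorescence change normalized to controls and Hill-fitted.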

[2] = biological target: Calcium and integrin-binding protein 1 (Homo sapiens) (UniProt Q99828); test: Primary qHTS for Identification of Calcium Integrin Binding Protein 1 (CIB1) Competitor (AID 1508620); details: CIB1-GST / FITC-alphaIIb peptide fluorescence polarization; series mostly up to 114 µM;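 further: GST tagged CIB1 binding a fluorescein labelled alphaIIb integrin peptide tracer; top concentration of the series differs between compounds; on the % scale 0 is the no-effect control and ±100 the full control effect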
Summary of the method: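 CIB1-GST (1 uM final) and compound incubated 15 min at room temperature before adding FITC-alphaIIb peptide tracer (100 nM final). Competition for binding read by fluorescence polarization (ex 480, em 540) after another 15 min at room temperature.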

[3] = biological target: Glutathione peroxidase 1 (Homo sapiens) (UniProt P07203); test: Primary qHTS Assay for Inhibitors of Recombinant Selenoprotein Glutathione Peroxidase 1 (GPX1) (AID 1845191); details: recombinant GPX1, GR-coupled NADPH fluorescence, 15 min; series mostly up to 48.8 µM; further: nearly all actives have a fitted effect of over 65% in size
Summary of the method: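 NADPH consumption tracked by fluorescence at 340/450 nm between t=0 and t=15 min, room temperature. Final mix: 10 nM GPX1, 100 nM glutathione reductase, 1 mM GSH, 0.5 mM NADPH, 0.5 mM cumene hydroperoxide, 0.01% BSA; 30 min compound–enzyme preincubation.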

[4] = biological target: Phospholipid hydroperoxide glutathione peroxidase GPX4 (Homo sapiens) (UniProt P36969); test: Primary qHTS Assay for Inhibitors of Recombinant Selenoprotein Glutathione Peroxidase 4 (GPX4) (AID 1845192); details: recombinant GPX4, GR-coupled NADPH fluorescence, 15 min; series mostly up to 50 µM; further: nearly all actives have a fitted effect of over 65% in size
Summary of the method: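 NADPH consumption followed by fluorescence at 340/450 nm, t=0 and after 15 min at room temperature. Reaction started with cumene hydroperoxide (0.5 mM final) after 30 min compound–GPX4 preincubation; final 200 nM GPX4, 100 nM GR, 1 mM GSH, 0.5 mM NADPH.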

[5] = biological target: Luciferin 4-monooxygenase (Photinus pyralis) (UniProt P08659); test: Primary firefly luciferase (FLuc) qHTS assay for identification of artifact compounds. (AID 1845220); details: purified firefly luciferase, luminescence, 5 min; series mostly up to 54.1 µM; further: nearly all actives have a fitted effect of over 60% in size
Summary of the method: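 Compounds sat 15 min at room temperature with 10 uM luciferin and 10 uM ATP (pH 7.6 Tris acetate). Firefly luciferase (10 nM final) was then added, and luminescence was read 5 min later. Data normalized to no-enzyme and DMSO controls were Hill-fitted.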

[6] = Primary fluorescence-based thiol-reactive (MSTI) qHTS assay for identification of artifact compounds. (AID 1845221); details: MSTI thiol-reactivity probe, 1 h; series mostly up to 53.8 µM;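 further: thiol-reactive compounds lower the probe fluorescence signal; nearly all actives have a fitted effect of over 65% in size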
Summary of the method: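 MSTI probe at 4 uM final in 2% DMSO/PBS pH 7.4; compounds, 1 h at room temperature in dark. Fluorescence Ex/Em 525/598 nm, normalised to Acetyl-MSTI and MSTI, fitted to 4-parameter Hill.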

[7] = test system: Nanoluciferase (engineered Oplophorus gracilirostris luciferase); test: Primary Nanoluciferase (NLuc) qHTS assay for identification of artifact compounds. (AID 1845222); details: NLuc-conditioned medium, Nano-Glo luminescence, 5 min; series mostly up to 54.1 µM;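 further: 0% = DMSO and -100% = no enzyme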
Summary of the method: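 Luminescence from secreted NLuc (filtered, 1:55-diluted S16 cell medium) read 5 min after Nano-Glo substrate; compounds preincubated 15 min, RT. Hill fits of inhibition normalized to DMSO and no-enzyme.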

[8] = Primary redox qHTS assay for identification of artifact compounds. (AID 1845223); details: Amplex Red/HRP redox cycling with DTT, fluorescence; series mostly up to 53.8 µM;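 further: 0% = DMSO and 100% = reference compound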
Summary of the method: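 Redox-cycling detection via DTT (250 uM final) oxidation coupled to Amplex Red (25 uM)/HRP (250 mU/mL) in HBSS. 15 min preincubation plus 30 min after DTT, room temperature. Ex/Em 525/598 nm; 4-parameter Hill fit against DMSO and 10 uM DA3003.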

[9] = test system: HaCat; test: Cytotoxic Profiling of Annotated Libraries Using Quantitative High-Throughput Screening (AID 1296008); details: Five cell lines viability, CellTiter-Glo ATP luminescence, 48-72 h; max response: active compounds read low; further: nearly all actives have a fitted effect of over 60% in size; further: potency means the concentration at half of the fitted maximal effect; on max response: on the % scale 0 is the no-effect control and ±100 the full control effect
Summary of the method: (§1)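 Cytotoxicity was measured as CellTiter-Glo ATP luminescence, read after 10 min at room temperature. Compound treatment of the cells lasted 48 or 72 hr at 37 degrees Celsius in a qHTS format.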

[10] = test system: NIH3T3; test: as above; details: Five cell lines viability, CellTiter-Glo ATP luminescence, 48-72 h; max response: active compounds read low
Summary of the method: as §1

[11] = test system: C33A; test: Primary qHTS to identify gynecologic anti-cancer compounds using libraries of approved drugs and bioactive compounds (AID 1345084); details: Gynecologic cancer cell panel viability, ATPlite luminescence, 48 h; series mostly up to 57.5 µM; further: nearly all actives have a fitted effect of over 55% in size; further: potency means the concentration at half of the fitted maximal effect
Summary of the method: (§2)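 Cells, 1,000 per well, plated 16 h, then exposed 48 h at 37 C to compounds. Viability by ATPlite luminescence after 15 min at room temperature.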

[12] = test system: CASKI; test: as above; details: Gynecologic cancer cell panel viability, ATPlite luminescence, 48 h; series mostly up to 57.5 µM
Summary of the method: as §2

[13] = test system: Es-2; test: as above; details: Gynecologic cancer cell panel viability, ATPlite luminescence, 48 h; series mostly up to 57.5 µM
Summary of the method: as §2

[14] = test system: Hek293T; test: as above; details: Gynecologic cancer cell panel viability, ATPlite luminescence, 48 h, control line for the selectivity index; series mostly up to 57.5 µM
Summary of the method: as §2

[15] = test system: JEG-3; test: as above; details: Gynecologic cancer cell panel viability, ATPlite luminescence, 48 h; series mostly up to 57.5 µM
Summary of the method: as §2

[16] = test system: OV90; test: as above; details: Gynecologic cancer cell panel viability, ATPlite luminescence, 48 h; series mostly up to 57.5 µM
Summary of the method: as §2

[17] = test system: PA-1; test: as above; details: Gynecologic cancer cell panel viability, ATPlite luminescence, 48 h; series mostly up to 57.5 µM
Summary of the method: as §2

[18] = test system: Tov-21-G; test: as above; details: Gynecologic cancer cell panel viability, ATPlite luminescence, 48 h; series mostly up to 57.5 µM
Summary of the method: as §2

[19] = test system: Tov112D; test: as above; details: Gynecologic cancer cell panel viability, ATPlite luminescence, 48 h; series mostly up to 57.5 µM
Summary of the method: as §2

[20] = test system: Zika virus NS2B-NS3 protease (unlinked complex); test: Primary screen GU Rhodamine qHTS for Zika virus inhibitors: Unlinked NS2B-NS3 protease assay (AID 1347159); details: Recombinant ZIKV NS2B-NS3 protease, Rhodamine110 substrate fluorescence; series mostly up to 107 µM; further: on the % scale 0 is the no-effect control and ±100 the full control effect; nearly all actives have a fitted effect of over 60% in size
Summary of the method: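 Percent inhibition came from the 15-min rise in Rhodamine110 fluorescence (1.5 microM substrate, ~15% conversion), normalized to no-inhibitor and no-enzyme wells and Hill-fitted. Unlinked protease, 25 nM, pH 8.0 Tris buffer; compounds up to 114 microM, 15-min preincubation.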

Phospholipid hydroperoxide glutathione peroxidase GPX4 (Homo sapiens), sequence (P36969 whole entry, looked up): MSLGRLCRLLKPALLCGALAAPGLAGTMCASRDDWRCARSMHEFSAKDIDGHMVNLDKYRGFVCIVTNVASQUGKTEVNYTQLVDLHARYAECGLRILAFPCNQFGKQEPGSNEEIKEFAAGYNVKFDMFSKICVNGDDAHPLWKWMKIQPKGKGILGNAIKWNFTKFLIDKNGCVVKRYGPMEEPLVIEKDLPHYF
Glutathione peroxidase 1 (Homo sapiens), sequence (P07203 whole entry, looked up): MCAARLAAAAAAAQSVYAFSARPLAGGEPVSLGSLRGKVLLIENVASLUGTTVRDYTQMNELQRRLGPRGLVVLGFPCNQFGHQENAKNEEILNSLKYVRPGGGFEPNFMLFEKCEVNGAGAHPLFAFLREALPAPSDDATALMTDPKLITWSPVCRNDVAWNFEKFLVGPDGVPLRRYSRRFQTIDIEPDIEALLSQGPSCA
Calcium and integrin-binding protein 1 (Homo sapiens), sequence (Q99828 whole entry, looked up): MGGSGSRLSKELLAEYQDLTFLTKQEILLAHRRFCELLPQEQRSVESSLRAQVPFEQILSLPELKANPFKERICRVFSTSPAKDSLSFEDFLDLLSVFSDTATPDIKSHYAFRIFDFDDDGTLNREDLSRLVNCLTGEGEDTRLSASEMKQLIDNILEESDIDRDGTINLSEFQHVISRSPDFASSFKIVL

O=C1CN=C(c2ccccc2Cl)c2cc(Br)ccc2N1
inactive: Potency [1] | Potency [2] | Potency [3] | Potency [4] | outcome [5] | Potency [6] | Potency [7] | Potency [8] | max response [9] -40.1% | outcome [10] | Potency [11] | Potency [12] | Potency [13] | Potency [14] | Potency [15] | Potency [16] | Potency [17] | Potency [18] | Potency [19]

C[C@@H]1O[C@@H](O[C@H]2CC[C@@]3(C)C(CC[C@@H]4C3CC[C@]3(C)[C@@H](C5=CC(=O)OC5)CC[C@]43O)C2)[C@H](O[C@@H]2O[C@H](CO)[C@@H](O)[C@H](O)[C@H]2O)[C@H](O)[C@H]1O (stereo not given in full)
active: Potency [9] 2.17 µM | Potency [11] 0.562 µM | Potency [13] 0.891 µM | Potency [14] 0.891 µM | Potency [15] 2.82 µM | Potency [17] 1 µM | Potency [18] 0.708 µM | Potency [19] 0.224 µM
inactive: Potency [20] | Potency [1] | Potency [2] | Potency [3] | Potency [4] | outcome [5] | Potency [6] | Potency [7] | max response [10] -13.4%

CC[C@H](C)[C@@H]([C@@H](CC(=O)N1CCC[C@H]1[C@H](OC)[C@@H](C)C(=O)N[C@@H](Cc1ccccc1)c1nccs1)OC)N(C)C(=O)[C@@H](NC(=O)C(C)(C)N)C(C)C (H-[Aib]V[Dil][Dolaproine]-Doe)
inactive: Potency [1] | Potency [2] | Potency [4] | outcome [5] | Potency [6] | outcome [9] | max response [10] -54.1% | Potency [14]

C/C=C(\C)C(O)C(C)/C=C(C)/C=C/C/C(C)=C/Cc1nc(OC)c(OC)c(O[C@@H]2O[C@@H](C)[C@H](O)[C@@H](O)[C@H]2O)c1C (stereo not given in full)
active: Potency [12] 3.98 µM
inactive: Potency [20] | Potency [1] | Potency [2] | Potency [4] | outcome [5] | Potency [6] | Potency [7] | outcome [9] | Potency [16] | Potency [19]

C[C@]12CC[C@H](O[C@@H]3O[C@H](CO)[C@@H](O)[C@H](O)[C@H]3O)CC1=CC[C@@H]1C2CC[C@]2(C)[C@@H](C3=CC(=O)OC3)CC[C@]12O (stereo not given in full)
active: Potency [13] 10 µM | Potency [18] 6.31 µM | Potency [19] 3.16 µM
inactive: Potency [20] | Potency [1] | Potency [2] | Potency [3] | Potency [4] | outcome [5] inactive [at 25.7 µM] | Potency [6] | Potency [7] | Potency [8] | max response [10] 0.891% | Potency [15] | Potency [16]

C[C@]12CC[C@H](O)CC1=CC[C@@H]1C2CC[C@]2(C)[C@@H](C3=CC(=O)OC3)CC[C@]12O (stereo not given in full)
active: Potency [13] 11.2 µM | Potency [18] 10 µM | Potency [19] 7.08 µM
inactive: Potency [20] | Potency [1] | Potency [2] | Potency [3] | Potency [4] | outcome [5] | Potency [6] | Potency [7] | Potency [8] | max response [10] -1.39% | Potency [12]

CC[C@@H](C)[C@H]1C(=O)O[C@H](C(C)C)C(=O)N(C)[C@@H](C(C)C)C(=O)O[C@H](C(C)C)C(=O)N(C)[C@@H](C(C)C)C(=O)O[C@H](C(C)C)C(=O)N1C
inactive: Potency [20] | Potency [1] | Potency [2] | Potency [3] | Potency [4] | outcome [5] | Potency [6] | Potency [7] | Potency [8] | Potency [12] | Potency [15]

Reference: PubChem BioAssay (NCATS)
